Test results as given in ChEMBL document CHEMBL3433997, “St. Jude Leishmania screening dataset” (2016).

Biological target: Hexose transporter 1 (Plasmodium falciparum) (UniProt O97467)
Experiment: ST_JUDE_LEISH: Cytotoxicity at 2uM final concentration against transgenic Leishmania Mexicana promastigotes LmPfHT that are glucose transport deficient and complemented with the Plasmodium falciparum hexose transporter. Activity is measured by DNA content using SYBR green in vitro
Assay type: functional

Going from `COc1ccc(OCC(=O)Nc2nc(-c3ccc(OC)cc3)c(C)s2)cc1` to `Cc1nc(C)c(-c2ccc(C(=O)c3ccc(Cl)cc3)cc2)c(O)c1Br`, the inhibition rises from 0.94% to 1.24%.

First: CCN(CC)CCNc1ccc(Nc2ccnc3cc4ccccc4cc23)cc1
Second: CCN(CC)CCCCNc1cc(-c2[nH]c(-c3c(Cl)cccc3Cl)nc2-c2ccc3cc(OC)ccc3c2)ccn1
The inhibition of the first is higher: -0.38% for the first, -1.62% for the second.

Compared with `Cc1ccc(C(=O)Nc2cc(S(=O)(=O)N3CCCC3)ccc2OCC(F)(F)F)cc1`, `O=C(NC1CCN(c2ccnc3ccccc23)C1)c1cccc(C(F)(F)F)c1` (stereo unspecified) is lower in inhibition: 4.19% for the first, 1.24% for the second.

First: Fc1ccc2[nH]c(-c3cccc(-c4ccc(CN5CCCCC5)cc4)c3)nc2c1
Second: CN1CCC(N2CCN(Cc3cccc(-c4cccc(-c5nc6ccccc6[nH]5)c4)c3)CC2)CC1
The inhibition of the first is higher: 3.6% for the first, 0.09% for the second.

Compared with `CN1CCC(NCc2cccc(-c3nn(C)c4nc(NC5CCCC5)ncc34)c2)CC1`, `CCn1cnc2c(N3CCCC3=O)cc(C(=O)N[C@@H](Cc3ccccc3)[C@H](O)CNC3CCCCC3)cc21` is higher in inhibition: 1.84% for the first, 1.91% for the second.

Compared with `Cc1c(Cl)cccc1S(=O)(=O)Nc1cccc(CCN2CCC(N3CCCCC3)CC2)c1`, `COc1cccc(C(=O)Nc2ccc(Nc3nc(C)cc(N4CCCCC4)n3)cc2)c1OC` is lower in inhibition: 4.32% for the first, 2.75% for the second.

Compared with `N#Cc1ccc2c(c1)CCN(CCC1CCC(NC(=O)/C=C/c3cccc4ccccc34)CC1)CC2` (stereo unspecified), `O=C(/C=C/c1ccc(Cl)c(Cl)c1)N1CCC(NCc2c[nH]c3ccccc23)CC1` is lower in inhibition: 9.02% for the first, 1.05% for the second.

First: CC(C)(C)c1ccc(OC(=O)c2ccc(NC(=O)N[C@@H](Cc3ccc(O)cc3)C(=O)NC3CCN(Cc4ccc(O)cc4)C3)cc2)cc1 (stereo partly specified)
Second: COc1ccc(C(=O)CCC(=O)N(Cc2ccc(-c3ccc(CNCCc4ccc(S(C)(=O)=O)cc4)cn3)cc2)C2CC3CCC2C3)cc1F (stereo unspecified)
The inhibition of the first is lower: 4% for the first, 9.69% for the second.

Going from `CC(C)(C)c1ccc(O)c(CNC2CCCCC2)c1` to `CSc1ccc(CN2CCC(NC(=O)c3ccc(-c4ccc(N(C)C)cc4)s3)CC2)cc1`, the inhibition falls from 3.36% to 0.28%.

Compared with `CCCCOc1ccc(/C=C/c2ccc(-c3c(C)[nH]c(C)c(Cl)c3=O)s2)cc1`, `Cc1ccc(Cl)cc1NC(=O)c1c(-c2ccccc2Cl)noc1C` is lower in inhibition: 2.35% for the first, -1.54% for the second.

Compared with `Cc1ccc(Cn2ncc(N3CCC(N)CC3)c(Cl)c2=O)cc1NC(=O)Nc1ccc(-c2ccccc2)cc1`, `CC(=O)c1c[nH]c(C(=O)Nc2ccc(-c3cn4ccccc4n3)cc2)c1` is lower in inhibition: 12.3% for the first, 10.9% for the second.

First: Cn1c(Nc2cc(C(C)(C)C)on2)nc2cc(Nc3ccnc(Nc4ccc(CS(C)(=O)=O)cc4)n3)ccc21
Second: N#Cc1ccc(-c2cnc3ccc(NCCc4cccnc4)nn23)cc1
The inhibition of the first is higher: 1.48% for the first, -0.84% for the second.

Going from `COc1ccc(OCCCN2CCN(CC(c3ccc(F)cc3)N3CCN(C(C)C)CC3)CC2)c2ccccc12` (stereo unspecified) to `NC(=O)c1ccsc1NC(=O)CNC(c1ccccc1)c1ccccc1`, the inhibition falls from 5.69% to 3.09%.
